Screens deposited in PubChem BioAssay by National Center for Advancing Translational Sciences (NCATS).
An excerpt weighted towards active compounds, which were near 1.6% of everything screened.
KCNH2 3.1 block = qHTS for Inhibitors of KCHN2 3.1: Mutant qHTS; Potassium voltage-gated channel subfamily H member 2, brain isoform KCNH2 3.1 (human); activity change, % (tested at about 1.8 µM); actives 0.95% (n = 340,000); U2OS KCNH2 3.1, thallium flux FluxOr; hits give low values; AID 720553, 2013;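 active means maximum activity change below -70%; inconclusive means maximum activity change from -70% to -50%; inactive means maximum activity change above -50%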;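 further: thallium influx rate constant from kinetic fluorescence after stimulation buffer; on the % scale 0 is the no-effect control and ±100 the full control effect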
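Measured as rate of thallium-driven FluxOr signal in transduced U2OS cells carrying the 3.1 channel, read kinetically for 2 min upon stimulation; values are rate constants scaled to DMSO control wells.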
gsp agonist = qHTS for Agonist of gsp, the Etiologic Mutation Responsible for Fibrous Dysplasia/McCune-Albright Syndrome: qHTS; gsp mutant cells, cAMP HTRF, 30 min; AID 624287, 2012; actives 0.13% (n = 340,000); Potency, µM (highest dose often 76.9 µM), inactives show at the top dose activation (cAMP increase), hits mostly activators; active means well fitted activation curve with a large enough effect; inconclusive means small, poorly fitted or top-dose-only effect, or another doubt; inactive means no such curve, though single readings can be large or run the other way; cell line not stated here;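 further: phosphodiesterase inhibitor Ro 20-1724 added with compounds to block cAMP breakdown; potency means the concentration at half of the fitted maximal effect; nearly all actives have a fitted effect of over 60% in size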
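Cells in DMEM/10% FBS with G418 were pretreated with compounds in DMSO plus […] (300 uM stock) for 30 min at 37C. cAMP was measured by HTRF (cAMP-d2 plus anti-cAMP antibody-K) after 30 min at room temperature.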
KCNH2 WT inh = qHTS for Inhibitors of KCHN2 3.1: Wildtype qHTS | activity change, % at 1.84 µM | AID 720551, 2013 | actives 0.37% (n = 340,000) | U2OS, BacMam KCNH2, thallium flux FluxOr; hits give low values;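 active means maximum activity change below -70%; inconclusive means maximum activity change between -70% and -50%; inactive means maximum activity change above -50%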; further: on the % scale 0 is the no-effect control and ±100 the full control effect
Target sequence (Q12809 whole entry, looked up): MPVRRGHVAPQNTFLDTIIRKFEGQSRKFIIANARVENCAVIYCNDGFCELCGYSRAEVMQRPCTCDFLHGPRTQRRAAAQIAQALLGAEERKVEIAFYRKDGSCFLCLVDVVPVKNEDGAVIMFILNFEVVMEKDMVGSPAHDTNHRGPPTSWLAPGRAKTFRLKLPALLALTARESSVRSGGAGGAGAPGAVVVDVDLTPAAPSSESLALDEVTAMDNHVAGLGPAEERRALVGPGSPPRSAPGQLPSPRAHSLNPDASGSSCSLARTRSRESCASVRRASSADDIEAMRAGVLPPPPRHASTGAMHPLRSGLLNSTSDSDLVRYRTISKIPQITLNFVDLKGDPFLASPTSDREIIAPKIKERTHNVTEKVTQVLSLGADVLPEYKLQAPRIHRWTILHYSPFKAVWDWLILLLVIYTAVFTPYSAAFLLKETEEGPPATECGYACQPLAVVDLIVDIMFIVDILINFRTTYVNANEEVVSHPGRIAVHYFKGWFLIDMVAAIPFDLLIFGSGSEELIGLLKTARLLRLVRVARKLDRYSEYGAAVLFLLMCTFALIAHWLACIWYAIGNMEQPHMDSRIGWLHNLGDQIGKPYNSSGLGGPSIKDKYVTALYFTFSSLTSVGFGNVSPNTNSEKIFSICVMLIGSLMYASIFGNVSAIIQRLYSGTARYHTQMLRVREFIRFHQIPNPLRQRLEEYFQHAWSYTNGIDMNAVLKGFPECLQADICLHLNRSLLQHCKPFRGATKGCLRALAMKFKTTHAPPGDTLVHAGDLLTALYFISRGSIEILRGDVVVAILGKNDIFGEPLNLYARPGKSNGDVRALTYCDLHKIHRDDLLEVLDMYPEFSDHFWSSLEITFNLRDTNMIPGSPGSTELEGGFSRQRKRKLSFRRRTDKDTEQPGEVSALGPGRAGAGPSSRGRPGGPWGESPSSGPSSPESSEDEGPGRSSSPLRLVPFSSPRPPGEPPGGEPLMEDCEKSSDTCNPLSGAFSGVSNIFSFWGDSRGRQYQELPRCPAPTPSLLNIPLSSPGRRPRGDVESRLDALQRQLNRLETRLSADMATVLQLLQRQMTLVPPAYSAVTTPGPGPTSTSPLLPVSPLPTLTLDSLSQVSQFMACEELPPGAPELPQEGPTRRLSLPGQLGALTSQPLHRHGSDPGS
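U2OS cells transduced with wild-type KCNH2 virus are loaded with FluxOr dye for 45 min, and thallium flux is measured in kinetic reads before and after stimulation buffer. Rate constants are normalized to DMSO controls.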
gsp antag = qHTS for Antagonists of gsp, the Etiologic Mutation Responsible for Fibrous Dysplasia/McCune-Albright Syndrome: qHTS. Potency, µM (series often up to 76.9 µM), for inactives: top-dose activity change, negative = inhibition, actives largely listed as inhibitors. gsp-mutant cells, cAMP HTRF, 30 min. actives 0.4% (n = 340,000); calls by dose curve; cell line not stated here;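 further: intracellular cAMP measured with PDE inhibitor Ro 20-1724 present during compound exposure; potency means the concentration at half of the fitted maximal effect; on the % scale 0 is the no-effect control and ±100 the full control effect; nearly all actives have a fitted effect of over 65% in size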
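HTRF cAMP read-out (cAMP-d2 plus anti-cAMP antibody-K in lysis buffer, 30 min RT). Before lysis, cells are exposed to compounds with […] for 30 min at 37C in DPBS containing Ca/Mg, BSA and Tween 20.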
GRP78 ERSR act = qHTS for Inducers of the Endoplasmic Reticulum Stress Response (ERSR) in Human Glioma: qHTS; actives 0.02% (n = 420,000); Potency, µM, for the others: top-dose activation, hits mostly activators; U87-MG GRP78 promoter luciferase reporter, 16 h; active means well fitted activation curve with a large enough effect; inconclusive means small, poorly fitted or top-dose-only effect; inactive means no such curve, though single readings can be large or run the other way; further: potency means the concentration at half of the fitted maximal effect; series mostly up to about 76 µM; % of control where 0% means no effect; nearly all actives have a fitted effect of over 35% in size
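Stably transfected U87-MG glioma cells carrying a GRP78-based luciferase sensor; 16 h compound incubation. Luminescence end-point read 10 min after Bright-Glo addition at room temperature.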
pAkt inh = HTS Assay for Inhibitors of Akt Phophorylation: Primary Screen; Neuro2A IGF-stimulated pAkt S473 HTRF, 20 min; hits give low values; actives 0.32% (n = 360,000); activity change, % for hits at 50 µM; in the data active means activity change below about -80%; inconclusive means mostly about -51% to -80%; further: on the % scale 0 is the no-effect control and ±100 the full control effect
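Neuro2A cells (4,500/well, DMEM with 0.5% FBS) were treated with compound at a single 50 µM final concentration, stimulated with 6 nM IGF for 20 min at 37 °C, and lysed. Phospho-Akt Ser473 was read by HTRF as 665/615 ratio ×10^4.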
* hit, by the source's call; i = inactive; ? = inconclusive; . = no result given; [ ] = dose if it differs, or a comment.

SMILES	KCNH2 3.1 block	gsp agonist	KCNH2 WT inh	gsp antag	GRP78 ERSR act	pAkt inh
Cc1cc(Br)ccc1OCCOCCN1CCCC1	-31	-11%	35	-2%	0%	i
CCc1nnc(NC(=O)c2cc(-c3ccco3)nc3ccccc23)s1	10	10%[15.4 µM]	2	-53%	-1%	i
Cc1cc2nccc(C)c2cc1C	.	.	.	.	7%	.
CCOC(=O)c1sc2nc(CSc3ccccc3)nc(N3CCC(C(N)=O)CC3)c2c1C	-191*	-14%[15.4 µM]	-225*	.	-13%	i
CCCOc1cccc(-c2nn(-c3ccccc3)cc2/C=C(\C#N)C(=O)NCCCn2ccnc2)c1	0	2%	-187*	-18%	0%	i
Cc1nn(-c2ccccn2)c2c1-c1nc(N)sc1CC2	.	.	.	.	4%	.
Cc1onc(-c2ccccc2)c1C(=O)N[C@@H]1C(=O)N2[C@@H](C(=O)O)C(C)(C)S[C@@H]12	.	.	.	.	-1%	.
N#C/C(=C\c1ccc(-c2cc(Cl)ccc2Cl)o1)C(=O)Nc1cccc2ncccc12	.	.	.	.	-13%	.
O=C(CCc1ccccc1Cl)N1CCN(S(=O)(=O)c2ccccc2)CC1	-8	-4%	13	10µM*	-2%	i
CCCCC(C)Sc1nc2c([nH]1)c(=S)n(C)c(=O)n2C (stereo not given)	?	6%	-144*	-12%	-4%	i
COc1ccc(N2CCN(c3ncnc4c3[nH]c3ccccc34)CC2)cc1	1	14%	-13	16µM*	-4%	.
COc1ncc2nc(-c3ccccc3)c(=O)n(CCc3ccccc3)c2n1	.	.	.	.	-3%	.
O=C(CN1CCOCC1)Nc1ccc(Br)cc1	9	-1%[15.4 µM]	-15	11%	-2%	i
CC(=O)Nc1ccc(S[C@@H](CCN2CC[C@H](O)CCC2=O)c2ccccc2)cc1	-15	6%	-2	50µM*	-1%	i
CCCC(=O)NC(c1ccccc1Cl)c1ccc2cccnc2c1O (stereo not given)	-97*	14%	-17	-6%	-3%	i
CCCc1[nH]nc2c1C(C1CCCCC1)C(C#N)=C(N)O2 (stereo not given)	-36	-85%	8	-9%	35µM*	i
CC(=O)Nc1ccccc1-c1nc(CNC(=O)c2ccc(C)cc2)c(C)o1	.	.	.	.	0%	.
CCOC(=O)c1c(CN2CCN(c3ccccc3)CC2)oc2ccc(O)cc12	-16	-29%	4	-5%	3%	i
CCN1C(=O)[C@H]2[C@@H](c3ccc(C)cc3)N3C(=O)N(c4ccc(C)cc4)C(=O)[C@@]3(C)[C@H]2C1=O	.	.	.	6%	-2%	i
COc1ccc2c(c1)c(CC(=O)NCc1cc([N+](=O)[O-])ccc1O)c(C)n2C(=O)c1ccc(Cl)cc1	4	8%	-5	35µM*	-6%	i
Cn1c(C(=O)NCC2CCCO2)cc2c(=O)n3ccccc3nc21 (stereo not given)	-5	13µM*	-13	5%	0%	i
CCn1nc(C)cc1C(=O)N1CCC2(CC1)c1ccccc1[C@@H](NC(=O)c1cccnc1)[C@@H]2O	.	.	.	.	-5%	.
Cc1ccc(-c2csc(NC(=O)c3ccc4c(=O)n5c(nc4c3)CCCCC5)n2)cc1	-10	-32%	-77*	-7%	-3%	i
CSc1nnc(CNS(=O)(=O)c2ccc(F)cc2F)n1-c1ccccc1C	.	.	.	.	-1%	.
CC(c1nnnn1C(C)(C)C)N(Cc1cccnc1)Cc1ccccc1Cl (stereo not given)	1	-27%	-11	40µM*	-3%	i
SMILES	KCNH2 3.1 block	gsp agonist	KCNH2 WT inh	gsp antag	GRP78 ERSR act	pAkt inh
CCCCN(C(=O)Cc1ccc(S(=O)(=O)N2CCOCC2)s1)c1c(N)n(CCCC)c(=O)[nH]c1=O	-4	?	-75*	6%	-2%	i
COCCN1CCN(Cc2cn(C)nc2-c2cccc(Cl)c2)CC1	5	-18%[15.4 µM]	3	5%	1%	i
CCc1ccc(OCC(=O)Nc2ccc(-c3nc4ccccc4o3)c(O)c2)cc1	4	-1%	-1	-3%	2%	-102%*
Cc1c(O)ccc(C(=O)COc2ccc(F)cc2)c1O	-8	8%	-3	-12%	7%	-89%*
COC(=O)[C@@]1(C)[C@H]2C(=O)N(Cc3ccccc3)C(=O)[C@H]2[C@H]2CN=C(SCC(=O)c3ccccc3)N21	-80*	.	-3	2%	1%	i
CCOC(=O)/C(N=Nc1c(C)n(C)n(-c2ccccc2)c1=O)=C(\C)O	-10	4%	-5	-8%	0%	i
COCCn1c(-c2ccc(F)cc2)nc2oc3cc(OC)ccc3c(=O)c2c1=O	-91*	-1%	-2	-15%	-3%	i
CCOCCCNC(=S)N1CCC(C(=O)c2ccc3c(c2)OCCO3)CC1	-170*	-3%	2	-2%	-1%	i
O=C(Nc1cccc(-c2cccc(Cl)c2)c1)C1CCN(Cc2ccccn2)CC1	-72*	?	?	?	-10%	i
CC(C)NC(=O)[C@@H]1C[C@@H](Sc2ccccn2)CN1C1CCN(C)CC1	.	.	.	.	-3%	.
CCOC(=O)C1=C(c2ccccc2)OC(N)=C(C#N)C1C1CCCCC1 (stereo not given)	-3	-50%	1	-1%[15.4 µM]	?	i
Cc1ccc2c(c1)N(CC(=O)N1CCCc3ccccc31)C(=O)CO2	6	-18%	4	-7%	-4%	i
Nc1[nH]ncc1-c1ccc(Cl)cc1	12	0%[15.4 µM]	-4	8%	1%	i
O=S(=O)(Nc1nc2ccccc2nc1Nc1ccc2c(c1)OCO2)c1ccccc1	-96*	0%	6	-9%	-5%	i
COC(=O)CNS(=O)(=O)c1ccc(C)cc1	4	-13%	1	-10%	-2%	i
COc1cccc(CN2CC(C(=O)NCCCc3ccc(C)cc3)CCC2=O)c1 (stereo not given)	-86*	5%	7	-4%	8%	i
COc1ccc(CNC(=O)C(C#N)c2nc3ccccc3nc2N2CCCC2)cc1 (stereo not given)	-4	0%	10	-5%	-2%	-84%*
